{"source": "the supplement of paper PMC10732440", "tested_on": "Caenorhabditis elegans N2 infected with Nematocida parisii ERTm1", "experiment": "progeny production relative to DMSO uninfected control; higher = more progeny despite microsporidia infection (inhibition of infection with low host toxicity)", "details": "infection time 6 days", "outline": "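Bleach-synchronised wild-type C. elegans L1 larvae (100 per well) were placed in 96-well plates with K-medium, E. coli OP50 and 15,000 N. parisii spores/μL, with compound pinned to 100 μM or 40 μM in 1% DMSO. Plates were shaken at 21°C for 6 days; worms were then Rose Bengal-stained, flatbed-scanned and counted with WorMachine, each compound and dose tested three times. Progeny production is given as a percentage of the spore-free vehicle control, averaged across replicates.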", "note": "± gives the standard deviation of the averaged measurements."}
{"smiles": "Cc1cccc(CC(=O)N[C@H]2CCOC2=O)c1", "values": [{"measurement": "progeny production", "setting": "40 µM", "value": "3.04 ± 0.7", "unit": "%"}, {"measurement": "progeny production", "setting": "100 µM", "value": "6.81 ± 3.6", "unit": "%"}]}
{"smiles": "COc1ccc(COc2cc3oc(=O)c4cc(C(C)O)ccc4c3cc2OC)cc1", "note": "(stereo not given)", "values": [{"measurement": "progeny production", "setting": "40 µM", "value": "5.78 ± 0.94", "unit": "%"}, {"measurement": "progeny production", "setting": "100 µM", "value": "10.9 ± 7", "unit": "%"}]}
{"smiles": "Fc1ccc(-n2cc(Cn3c(-c4cccc(F)c4)nc4ccccc43)nn2)cc1", "values": [{"measurement": "progeny production", "setting": "40 µM", "value": "3.69 ± 0.39", "unit": "%"}]}
{"smiles": "CCc1cc(O)c(Oc2ccc(C(N)=O)cc2F)cc1F", "values": [{"measurement": "progeny production", "setting": "40 µM", "value": "3.13 ± 2.7", "unit": "%"}, {"measurement": "progeny production", "setting": "100 µM", "value": "8.3 ± 5.3", "unit": "%"}]}
{"smiles": "CC(C)(C)c1ccc(OCCn2nc(C(=O)O)c3ccccc3c2=O)cc1", "values": [{"measurement": "progeny production", "setting": "40 µM", "value": "4.58 ± 1.4", "unit": "%"}, {"measurement": "progeny production", "setting": "100 µM", "value": "12 ± 6.5", "unit": "%"}]}
{"smiles": "CC[C@H]1OC(=O)[C@H](C)[C@@H](O[C@H]2C[C@@](C)(OC)[C@@H](O)[C@H](C)O2)[C@H](C)[C@@H](O[C@@H]2O[C@H](C)C[C@H](N(C)C)[C@H]2O)[C@](C)(O)C[C@@H](C)C(=O)[C@H](C)[C@@H](O)[C@]1(C)O", "values": [{"measurement": "progeny production", "setting": "40 µM", "value": "3.49 ± 0.53", "unit": "%"}]}
{"smiles": "CC(C)=CCC/C(C)=C/CNCCNC1C2CC3CC(C2)CC1C3", "note": "(stereo not given)", "values": [{"measurement": "progeny production", "setting": "40 µM", "value": "6.62 ± 1.2", "unit": "%"}, {"measurement": "progeny production", "setting": "100 µM", "value": "30 ± 23", "unit": "%"}]}
{"smiles": "CCOc1ccc(C(=O)NCCc2ccccc2)cc1", "values": [{"measurement": "progeny production", "setting": "40 µM", "value": "6.06 ± 3.1", "unit": "%"}, {"measurement": "progeny production", "setting": "100 µM", "value": "6.07 ± 3", "unit": "%"}]}
{"smiles": "Cn1cc(NC(=O)c2cc(NC(=O)c3ccc(/C=C/c4cnc5ccccc5c4)cc3)cn2C)cc1C(=O)NCCN1CCOCC1", "values": [{"measurement": "progeny production", "setting": "40 µM", "value": "7.6 ± 3.5", "unit": "%"}, {"measurement": "progeny production", "setting": "100 µM", "value": "15.5 ± 5.6", "unit": "%"}]}
{"smiles": "CC1=C(/C=C/C(C)=C/C=C/C(C)=C/C(=O)Nc2ccc(O)cc2)C(C)(C)CCC1", "values": [{"measurement": "progeny production", "setting": "40 µM", "value": "3.02 ± 2.2", "unit": "%"}, {"measurement": "progeny production", "setting": "100 µM", "value": "11.6 ± 9.7", "unit": "%"}]}
{"smiles": "COc1ccc(SC(=O)N[C@H](CCC(=O)O)C(=O)O)cc1", "values": [{"measurement": "progeny production", "setting": "40 µM", "value": "9.06 ± 7.1", "unit": "%"}, {"measurement": "progeny production", "setting": "100 µM", "value": "11.3 ± 0.6", "unit": "%"}]}
{"smiles": "CCOc1noc2cc(OCCC3CCN(c4ccc(C)nn4)CC3)ccc12", "values": [{"measurement": "progeny production", "setting": "40 µM", "value": "4.43 ± 1.4", "unit": "%"}, {"measurement": "progeny production", "setting": "100 µM", "value": "17.1 ± 11", "unit": "%"}]}
{"smiles": "Cc1cc(NS(=O)(=O)c2ccc(-c3ccc(F)cc3F)cc2)no1", "values": [{"measurement": "progeny production", "setting": "40 µM", "value": "4.39 ± 1.9", "unit": "%"}]}
{"smiles": "Clc1cc(Cl)c2c(c1)CCc1ccccc1C2n1ccnc1", "note": "(stereo not given)", "values": [{"measurement": "progeny production", "setting": "40 µM", "value": "7.16 ± 0.49", "unit": "%"}]}
{"smiles": "O=S(=O)(Nc1ccc(O)cc1)c1cccc2cccnc12", "values": [{"measurement": "progeny production", "setting": "40 µM", "value": "5.85 ± 2.2", "unit": "%"}, {"measurement": "progeny production", "setting": "100 µM", "value": "12 ± 6.6", "unit": "%"}]}
{"smiles": "CCc1nc2ccc(Cl)cn2c1C(=O)NCc1ccc(N2CCC(c3ccc(OC(F)(F)F)cc3)CC2)cc1", "values": [{"measurement": "progeny production", "setting": "40 µM", "value": "4.78 ± 2.6", "unit": "%"}, {"measurement": "progeny production", "setting": "100 µM", "value": "6.24 ± 4.5", "unit": "%"}]}
{"smiles": "Fc1ccc2c(/C=C/c3nnn[nH]3)c[nH]c2c1", "values": [{"measurement": "progeny production", "setting": "40 µM", "value": "3.91 ± 4", "unit": "%"}, {"measurement": "progeny production", "setting": "100 µM", "value": "12.2 ± 9.8", "unit": "%"}]}
{"smiles": "CCc1c(O)nc2ccc(F)cc2c1OCC1CCC1", "values": [{"measurement": "progeny production", "setting": "40 µM", "value": "6.76 ± 3.3", "unit": "%"}, {"measurement": "progeny production", "setting": "100 µM", "value": "16.2 ± 9.1", "unit": "%"}]}
{"smiles": "CCc1cc(Cc2cnc(N)nc2N)cc2c1N(C)CCC2C", "note": "(stereo not given)", "values": [{"measurement": "progeny production", "setting": "40 µM", "value": "11.7 ± 8.4", "unit": "%"}, {"measurement": "progeny production", "setting": "100 µM", "value": "4.65 ± 0.53", "unit": "%"}]}
{"smiles": "NC(=O)c1ccccc1NC(=O)c1ccc(C(=O)Nc2ccccc2C(N)=O)cc1", "values": [{"measurement": "progeny production", "setting": "40 µM", "value": "8.47 ± 2.6", "unit": "%"}, {"measurement": "progeny production", "setting": "100 µM", "value": "11.6 ± 6.2", "unit": "%"}]}
{"smiles": "Cc1cc(C)n2nc(C(=O)NS(=O)(=O)c3c(C)cccc3OC(F)(F)F)nc2n1", "values": [{"measurement": "progeny production", "setting": "40 µM", "value": "9.33 ± 0.97", "unit": "%"}, {"measurement": "progeny production", "setting": "100 µM", "value": "5.89 ± 3.9", "unit": "%"}]}
{"smiles": "O=C(CP(=O)(O)O)NCCc1cccc(Oc2ccccc2)c1", "values": [{"measurement": "progeny production", "setting": "40 µM", "value": "4.04 ± 0.94", "unit": "%"}]}
{"smiles": "CCc1nc(N)nc(N)c1C#CCc1ccccc1", "values": [{"measurement": "progeny production", "setting": "40 µM", "value": "8.69 ± 6", "unit": "%"}, {"measurement": "progeny production", "setting": "100 µM", "value": "15.6 ± 5", "unit": "%"}]}
{"smiles": "CN1CCN(Cc2ccc(-c3cnc4[nH]cc(-c5ccc6[nH]ccc6c5)c4c3)cc2)CC1", "values": [{"measurement": "progeny production", "setting": "40 µM", "value": "9.2 ± 4.8", "unit": "%"}, {"measurement": "progeny production", "setting": "100 µM", "value": "14.6 ± 5.6", "unit": "%"}]}
{"smiles": "O=c1[nH]c(=O)n(Cc2cccc(Oc3ccccc3)c2)cc1Nc1ccccc1", "values": [{"measurement": "progeny production", "setting": "40 µM", "value": "4.29 ± 3.5", "unit": "%"}, {"measurement": "progeny production", "setting": "100 µM", "value": "9.39 ± 4.3", "unit": "%"}]}
{"smiles": "CC(C)(C)c1ccc(Oc2ccc(N)cc2)cc1", "values": [{"measurement": "progeny production", "setting": "40 µM", "value": "3.17 ± 1.1", "unit": "%"}, {"measurement": "progeny production", "setting": "100 µM", "value": "11.1 ± 5.3", "unit": "%"}]}
{"smiles": "N[C@@H]1CN(c2c(F)cc3c(=O)c(C(=O)O)cn([C@@H]4C[C@@H]4F)c3c2Cl)CC12CC2", "values": [{"measurement": "progeny production", "setting": "40 µM", "value": "9.37 ± 3.9", "unit": "%"}, {"measurement": "progeny production", "setting": "100 µM", "value": "13.4 ± 6.8", "unit": "%"}]}
{"smiles": "Cc1oncc1C(=O)Nc1ccc(C(F)(F)F)cc1", "values": [{"measurement": "progeny production", "setting": "40 µM", "value": "3.59 ± 1.6", "unit": "%"}, {"measurement": "progeny production", "setting": "100 µM", "value": "6.66 ± 5", "unit": "%"}]}
{"smiles": "Cc1ccc(C)c(OCCCCCCN2C[C@H](O)[C@@H](O)[C@H](O)[C@H]2CO)c1", "values": [{"measurement": "progeny production", "setting": "40 µM", "value": "3.54 ± 0.93", "unit": "%"}, {"measurement": "progeny production", "setting": "100 µM", "value": "14.1 ± 11", "unit": "%"}]}
{"smiles": "CC1CCc2c(N3CCC(O)CC3)c(F)cc3c(=O)c(C(=O)O)cn1c23", "note": "(stereo not given)", "values": [{"measurement": "progeny production", "setting": "40 µM", "value": "8.47 ± 4.4", "unit": "%"}, {"measurement": "progeny production", "setting": "100 µM", "value": "11 ± 2.9", "unit": "%"}]}
{"smiles": "CCCCCCCCC(CP(=O)(O)C(C)N)C(=O)O", "note": "(stereo not given)", "values": [{"measurement": "progeny production", "setting": "40 µM", "value": "7.53 ± 0.85", "unit": "%"}, {"measurement": "progeny production", "setting": "100 µM", "value": "18.6 ± 11", "unit": "%"}]}
{"smiles": "CCN(CC)S(=O)(=O)c1ccc(Cl)c(C(=O)Nc2sc3c(c2C#N)CCCC3)c1", "values": [{"measurement": "progeny production", "setting": "40 µM", "value": "6.31 ± 2.1", "unit": "%"}, {"measurement": "progeny production", "setting": "100 µM", "value": "31.3 ± 22", "unit": "%"}]}
{"smiles": "O=C(Nc1nnc(-c2ccccc2)o1)c1ccc(F)cc1", "values": [{"measurement": "progeny production", "setting": "40 µM", "value": "5.03 ± 1.8", "unit": "%"}, {"measurement": "progeny production", "setting": "100 µM", "value": "6.37 ± 4.7", "unit": "%"}]}
{"smiles": "Oc1c(C(Nc2ccccn2)c2ccccc2)ccc2cccnc12", "note": "(stereo not given)", "values": [{"measurement": "progeny production", "setting": "40 µM", "value": "8.66 ± 7.6", "unit": "%"}, {"measurement": "progeny production", "setting": "100 µM", "value": "9.12 ± 7.2", "unit": "%"}]}
{"smiles": "C[C@@H](O)[C@H](N)C(=O)NS(=O)(=O)c1cccc(-c2ccc3[nH]ncc3c2)c1", "values": [{"measurement": "progeny production", "setting": "40 µM", "value": "3.15 ± 1.8", "unit": "%"}, {"measurement": "progeny production", "setting": "100 µM", "value": "20.2 ± 20", "unit": "%"}]}
{"smiles": "NC(=O)c1nccn([C@@H]2O[C@H](CO)[C@@H](O)[C@H]2O)c1=O", "values": [{"measurement": "progeny production", "setting": "40 µM", "value": "6.9 ± 2.3", "unit": "%"}, {"measurement": "progeny production", "setting": "100 µM", "value": "10.3 ± 7.2", "unit": "%"}]}
{"smiles": "COc1cc2c(O)c3c(c(-c4ccc5c(c4)OCO5)c2cc1OC)C(=O)OC3", "values": [{"measurement": "progeny production", "setting": "40 µM", "value": "4.37 ± 1.7", "unit": "%"}, {"measurement": "progeny production", "setting": "100 µM", "value": "3.64 ± 3.2", "unit": "%"}]}
{"smiles": "CN1CCN(c2ccc3[nH]c(-c4ccc5[nH]c(-c6ccc(O)cc6)nc5c4)nc3c2)CC1", "values": [{"measurement": "progeny production", "setting": "40 µM", "value": "6.36 ± 1.4", "unit": "%"}, {"measurement": "progeny production", "setting": "100 µM", "value": "15.4 ± 12", "unit": "%"}]}
{"smiles": "O=C(Nc1[nH]c(=O)ncc1F)c1ccccc1", "values": [{"measurement": "progeny production", "setting": "40 µM", "value": "4.09 ± 0.71", "unit": "%"}, {"measurement": "progeny production", "setting": "100 µM", "value": "23.8 ± 20", "unit": "%"}]}
{"smiles": "Clc1ccc(COC(Cn2ccnc2)c2ccc(Cl)cc2Cl)c(Cl)c1", "note": "(stereo not given)", "values": [{"measurement": "progeny production", "setting": "40 µM", "value": "4.89 ± 1.7", "unit": "%"}, {"measurement": "progeny production", "setting": "100 µM", "value": "8.86 ± 1.6", "unit": "%"}]}
